Data: PubChem BioAssay (NCI)
The panel holds about 83,000 compounds, 20% with a hit somewhere; the sample as a whole holds those more often.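 Activity criterion: percent growth below 10, measured after cells in 96-well plates were exposed to a single compound concentration for 48 hours.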 Values without a mark were called inactive. Activity calls are given as the source filed them.

Tested on: EKVX NSCLC
Experiment: NCI-60 one-dose screen, 48 h (100 = growth as untreated, 0 = no growth, -100 = all killed)
Conditions: 10 µM unless noted
Experimental: Growth inhibition of the EKVX human Non-Small Cell Lung tumor cell line is measured as a screen for anti-cancer activity. Cells are grown in 96 well plates and exposed to the test compound for 48 hours. Compounds are tested at a single concentration, which is 10^-5 M for most compounds. The reported endpoint is percent growth (GI% or GIPRCNT), where numbers from 0 - 100% represent growth inhibition, and numbers from -100% - 0 represent cell death. For example, a value of 40 represents 60% growth inhibition. A value of 0 means no net growth occurred over the course of the experiment. A value of -40 indicates 40% of cells at the beginning of the experiment died by the end of the experiment. A value of -100 means all cells are dead at the end of the experiment.
NCI-60 Human Tumor Cell Lines Screen was performed using the standard one-dose NCI protocol, which is described in more detail at https://dtp.cancer.gov/discovery_development/nci-60/default.htm.
Compounds with GIPRCNT values below 10 were considered active. Activity score was based on GIPRCNT using the following formula: […]
Score is 0 for GIPRCNT values of 100 or above, 50 for GIPRCNT values of 0, and 100 for GIPRCNT values of -100.

Compound | growth
Cc1ccc(S(=O)(=O)N2CCc3ccc(O)c4c3C2CCc2ccccc2-4)cc1 (stereo not given) | 104%
FC(F)(F)c1ccc2c(c1)n1cnnc1c1nncn21 | 94.4%
O=c1c2c(=NCCN3CCCC3)cc3c(=O)n(CCCN4CCOCC4)c(=O)c4ccc(c(O)n1CCCN1CCOCC1)c2c4-3 | -12.8% (active)
NS(=O)(=O)c1cc(Br)c2c(c1)S(=O)(=O)NCN2 | 120%
C=C(C)COC(=O)c1ccccc1C(=O)OCC1(C)CO1 (stereo not given) | 103%
COc1cc(-c2nc(SC(C)C)nc(Nc3cccc(C)c3)c2C#N)cc(OC)c1OC | 109%
c1ccc2cc(Cn3c(-c4ccc5ccccc5c4)[n+](Cc4ccc5ccccc5c4)c4ccccc43)ccc2c1 | -11.7% (active)
Cc1ccc(C)c2c1sc1nc3nc4sc5ccccc5n4c(=N)c3c(=O)n12 | 95.7%
CCN1CCN(C(=S)SCC(=O)Nc2nc3ccc(OC)cc3s2)CC1 | 101%
Nc1nc(-c2ccnc(Cl)c2)nn1-c1nc2ccccc2s1 | 96.5%
N#C/C(=C\c1ccc[nH]1)c1cc2ccccc2[nH]1 | 37.4%
O=C(NCc1cccnc1)c1ccc([N+](=O)[O-])o1 | 62.1%
O=C(c1ccc2ncc(-c3nc(NC4CC4)ncc3F)n2c1)N1CCOCC1 | 49.2%
CCN(CC)c1ccc(/C=C(\C#N)c2cc3ccccc3[nH]2)cc1 | 71.5%
Cc1cccc2c(=O)c3c(sc12)c(NCCNCCO)nc1ccccc13 | 41.6%
CCC(C)[C@H]1O[C@]2(CC[C@@H]1C)C[C@@H]1C[C@@H](C/C=C(\C)[C@@H](OC3C[C@H](OC)C(O[C@H]4C[C@H](OC)[C@@H](O)[C@H](C)O4)[C@H](C)O3)[C@@H](C)/C=C/C=C3\CO[C@@H]4[C@H](O)C(C)=C[C@@H](C(=O)O1)[C@]34O)O2 (stereo not given in full) | 4.67% (active)
COc1ccc(/C=N/OCC(O)CNCc2ccccc2)cc1OC1CCCC1 (stereo not given) | 93.1%
Cc1ccc2nc(NC(=O)CSC(=S)N3CCN(C)CC3)sc2c1 | 98.1%
Fc1c[c-]c(-c2ccccn2)c(F)c1.Fc1c[c-]c(-c2ccccn2)c(F)c1.[Cl][Pt+].[Cl][Pt+].c1ccc([PH+](C[PH+](c2ccccc2)c2ccccc2)c2ccccc2)cc1 | 12.4%
COc1cc(/C=C/c2cc(/C=C/c3ccc(O)c(OC)c3)n(-c3ccccc3)n2)ccc1O | -38.8% (active)

Compound | growth
c1ccc(-c2n(Cc3ccc4ccccc4c3)c3ccccc3[n+]2Cc2ccc3ccccc3c2)cc1 | 3.45% (active)
CC1(C)CC(=O)C2=C(C1)Nc1cc3c(cc1C2c1ccc(F)cc1)OCO3 (stereo not given) | 92.3%
N#Cc1c(-c2cccc(F)c2)cc(-c2ccc(Br)s2)[nH]c1=O | 89.3%
COc1cc(C(=O)/C=C/c2c(-c3cccs3)nc3sccn23)cc(OC)c1OC | 3.45% (active)
O=C(C[Si](CC(=O)c1cccc(C(F)(F)F)c1)CC(=O)c1cccc(C(F)(F)F)c1)c1cccc(C(F)(F)F)c1 | 36.7%
COc1cccc(C2CC(=O)Nc3cc4c(cc32)CCC4)c1OC (stereo not given) | 72.5%
CCOC(=O)c1cn2c3c(cc(F)cc3c1=O)C(CC)c1ccccc1C2 (stereo not given) | 99.7%
CCCN1CCN(c2ccc3nc(-c4ccc5nc(-c6ccc(C(F)(F)F)cc6)[nH]c5c4)[nH]c3c2)CC1 | -34.3% (active)
COC(=O)c1c2c(c(C)[n+]([O-])c1C)C(=O)C=C(NCc1cccc(Cl)c1)C2=O | -57.3% (active)
CCN(CC)c1ccc2c(c1)OS(=O)(=O)N=C2 | 88%
Cc1cc(O)cc2c1[C@H]1CC[C@]3(C)[C@@H](O)CC[C@H]3[C@@H]1C=C2 | 105%
O=C1/C(=C/c2ccc(Oc3ccccc3)cc2)N=C(c2ccccc2)N1CCc1cccs1 | 95.7%
O=C(CCc1nnc2sc(/C=C\c3ccccc3)nn12)c1nc2ccccc2[nH]1 | 88.6%
COc1ccccc1/C=C/C(=O)/C=C/c1ccccc1O | 46.2%
CC(=O)OC[C@]1(C)C=C2C(=O)[C@](C)(O)C3(CC3)C(C)=C2[C@H]1OC(C)=O | 114%
CON=C1C[C@]2(C[C@@H]3C[C@@H](C/C=C(\C)C[C@@H](C)/C=C/C=C4\CO[C@@H]5[C@H](O)C(C)=C[C@@H](C(=O)O3)[C@]45O)O2)O[C@H](/C(C)=C/C(C)C)[C@H]1C | 20%
COCCOC1=C(Cl)C(=O)c2ccccc2C1=O | 38.9%
COc1cc(/C=C2\C(=O)N(c3c(Cl)cccc3Cl)c3ccccc32)cc(OC)c1O | 79.8%
O=C(N/N=C/c1ccc(F)cc1)c1[nH]c2ccc(I)cc2c1-c1ccccc1 | 5.92% (active)
O=C1NC(=O)C2(CCCC2C(=O)O)N1 (stereo not given) | 94.2%
